Assay results taken from PubChem BioAssay.
The source made the active and inactive calls. Unless noted, how the calls were made is not given here.

Assays:
[1] = anti-His antibody binders, primary screen, artefact control for SMM control protein annotation, biochemical, small-molecule microarray, 635 nm fluorescence (AID 1128); conditions: anti-His Alexa647 antibody binding, higher = more signal;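 further: score merges feature fluorescence with signal-to-noise for each printed compound spot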
[2] = test system: Human papillomavirus type 1a E7 protein (residues 1-88); experiment: HPV1a E7 small-molecule binders, primary screen, biochemical, small-molecule microarray, residues 1-88, 635 nm (AID 1129); conditions: small-molecule microarray binding, fluorescence 635 nm; higher = more signal
[3] = target: Focal adhesion kinase 1 (Homo sapiens) (UniProt Q05397); experiment: small-molecule microarray binders of FAK, primary screen, biochemical, 635/667 nm fluorescence, BSA, DTT (AID 1130); conditions: PTK2 binding, 635 nm fluorescence, higher = more signal;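 further: composite of spot emission at 667 nm and signal to noise over triplicate slides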
[4] = test system: Fibrinogen (Alexa647-labelled); experiment: fibrinogen binders on compound microarrays, profiling panel, artefact control for SMM control-protein annotation, biochemical, small-molecule microarray, 635/667 nm fluorescence (AID 1131); conditions: fibrinogen-A647 binding fluorescence, higher = more signal;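 further: z-score merges 667 nm fluorescence with per-spot signal-to-noise over triplicate slides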
[5] = target: Follistatin (Homo sapiens) (UniProt P19883); experiment: follistatin binders on small-molecule microarrays, primary screen, biochemical, small-molecule microarray, 635/667 nm fluorescence (AID 1132); conditions: FST binding, 635 nm fluorescence, higher = more signal
[6] = target: Fibroblast growth factor 2 (Homo sapiens) (UniProt P09038); experiment: FGF2 binders on small-molecule microarrays, primary screen, biochemical, small-molecule microarray, 635/667 nm fluorescence (AID 1133); conditions: small-molecule microarray binding, FGF2, fluorescence 635/667; higher = more signal
[7] = mitochondrial membrane potential change in A549 cells, profiling panel, cell-based, JC-1 fluorescence, basal, 24 h, 100 nL (AID 1138); conditions: higher = more signal;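 further: A549 lung adenocarcinoma cells under basal conditions with no added stimulus; test concentration not given here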
Lefty1 = Lefty1 binders on small-molecule microarrays, primary screen, biochemical, small-molecule microarray, 635/667 nm fluorescence (AID 1139); conditions: small-molecule microarray binding, fluorescence 635/667; higher = more signal
[8] = test system: wheat germ agglutinin (Triticum aestivum), Alexa647-labelled; experiment: wheat germ agglutinin binders on compound microarrays, profiling panel, artefact control for SMM control-protein annotation, biochemical, small-molecule microarray, 635/667 nm fluorescence (AID 1140); conditions: WGA-A647 binding, 635 nm fluorescence, higher = more signal;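 further: score merges 667 nm feature emission with signal to noise over triplicate slides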
[9] = target: Luciferin 4-monooxygenase (Photinus pyralis) (UniProt P08659); experiment: firefly luciferase enzyme inhibitors, primary screen, biochemical, luminescence, purified enzyme, 2006 set (AID 1141); conditions: SteadyGlo luminescence, 30 min, higher = more signal, called active from +8 up or from −8 down;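 further: cell-free assay with purified firefly luciferase at 100 ng per well in PBS; test concentration not given here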
[10] = test system: Wnt5a (protein binding on small-molecule microarray); experiment: Wnt5a binders on small-molecule microarray, primary screen, biophysical, 635/667 nm fluorescence (AID 1142); conditions: 635 nm fluorescence, higher = more signal;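 further: fluorescence read at 667 nm with signal to noise per printed feature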
[11] = cell viability in Huh7 cells, primary screen, cytotoxicity control for HCV replication inhibitor project, CellTiter-Glo luminescence, basal, 48 h (AID 1143); conditions: Huh7 HCV replicon, higher = more signal, called active from +8 up or from −8 down;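 further: Huh7 hepatoma cells carrying a hepatitis C replication reporter with no stimulus; test concentration not given here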
[12] = P. aeruginosa biofilm formation inhibitors, primary screen, PAO1 strain, BacTiter-Glo luminescence, LB-PBS (AID 1144); conditions: 12 h, higher = more signal
[13] = CREB reporter modulators without forskolin, primary screen, cell-based, PC12, CRE-LacZ reporter, unstimulated (AID 1145); conditions: no forskolin, luminescence, 4.5 h, higher = more signal, called active from +8 up or from −8 down
[14] = CREB reporter modulators under forskolin, primary screen, cell-based, PC12, CRE-LacZ reporter, forskolin-stimulated (AID 1146); conditions: luminescence, 4.5 h, higher = more signal, called active from +8 up or from −8 down;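 further: PC12 cells with 6xCRE LacZ reporter stimulated by forskolin 10 µM; beta-galactosidase reporter signal reflecting CREB driven transcription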
[15] = target: Streptavidin (Streptomyces avidinii) (UniProt P22629); experiment: streptavidin binders on small-molecule microarray, primary screen, artefact control for SMM compound annotation, biophysical, 635/667 nm fluorescence (AID 1147); conditions: streptavidin binding, higher = more signal;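 further: signal reflects streptavidin binding to arrayed compounds as a control protein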
[16] = small-molecule binders of probe aInhba, primary screen, biochemical, small-molecule microarray, 635/667 nm fluorescence (AID 1148); conditions: higher = more signal;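 further: score merges 667nm spot fluorescence with signal-to-noise for antibody binding to printed compounds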
Torsin-1A (Homo sapiens) [17] = target: Torsin-1A (Homo sapiens) (UniProt O14656); experiment: torsin A binders from cell lysate, primary screen, small-molecule microarray, wild-type, 635/667 nm (AID 1149); conditions: COS7 hTOR1A-WT lysate, 635 nm fluorescence, higher = more signal
Torsin-1A (Homo sapiens) [18] = target: Torsin-1A (Homo sapiens) (UniProt O14656); experiment: small-molecule binders of mutant TOR1A in lysate, primary screen, cell lysate, small-molecule microarray, COS7 lysate, 635/667 nm fluorescence (AID 1150); conditions: COS7 hTOR1A mutant lysate, 635 nm fluorescence, higher = more signal;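 further: score pools 667 nm emission and signal to noise measuring lysate protein binding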
[19] = test system: Sonic hedgehog protein (Shh); experiment: small-molecule binders of Shh protein, primary screen, biochemical, small-molecule microarray, 635/667 nm fluorescence (AID 1151); conditions: small-molecule microarray binding, 635 nm fluorescence; higher = more signal;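 further: Shh protein binding to compounds spotted on small-molecule microarray slides; score combines spot fluorescence intensity with signal-to-noise across triplicate slides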

Chain of Follistatin (Homo sapiens) (P19883 whole entry, looked up): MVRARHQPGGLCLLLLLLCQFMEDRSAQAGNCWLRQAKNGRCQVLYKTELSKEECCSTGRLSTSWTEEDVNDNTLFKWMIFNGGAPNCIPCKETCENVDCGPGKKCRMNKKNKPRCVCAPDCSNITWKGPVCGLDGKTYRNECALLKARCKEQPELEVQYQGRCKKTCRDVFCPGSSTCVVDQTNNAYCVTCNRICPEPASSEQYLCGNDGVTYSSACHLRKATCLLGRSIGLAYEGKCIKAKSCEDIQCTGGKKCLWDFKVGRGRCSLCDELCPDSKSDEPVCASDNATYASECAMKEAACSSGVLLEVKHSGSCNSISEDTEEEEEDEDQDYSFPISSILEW
Chain of Streptavidin (Streptomyces avidinii) (P22629 whole entry, looked up): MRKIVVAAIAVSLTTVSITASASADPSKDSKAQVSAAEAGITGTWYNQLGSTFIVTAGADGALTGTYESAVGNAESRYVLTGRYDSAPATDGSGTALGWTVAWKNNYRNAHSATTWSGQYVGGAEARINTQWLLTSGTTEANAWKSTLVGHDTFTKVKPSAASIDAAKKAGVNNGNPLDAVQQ
Chain of Fibroblast growth factor 2 (Homo sapiens) (P09038 whole entry, looked up): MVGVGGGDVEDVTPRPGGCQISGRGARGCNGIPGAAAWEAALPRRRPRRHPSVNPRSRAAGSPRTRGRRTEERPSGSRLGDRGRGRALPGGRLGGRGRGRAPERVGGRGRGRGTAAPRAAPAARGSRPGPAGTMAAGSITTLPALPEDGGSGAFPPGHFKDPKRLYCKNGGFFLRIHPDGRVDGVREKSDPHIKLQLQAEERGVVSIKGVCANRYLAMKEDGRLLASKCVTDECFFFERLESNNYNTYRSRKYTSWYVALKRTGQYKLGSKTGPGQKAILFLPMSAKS
Chain of Focal adhesion kinase 1 (Homo sapiens) (Q05397 whole entry, looked up): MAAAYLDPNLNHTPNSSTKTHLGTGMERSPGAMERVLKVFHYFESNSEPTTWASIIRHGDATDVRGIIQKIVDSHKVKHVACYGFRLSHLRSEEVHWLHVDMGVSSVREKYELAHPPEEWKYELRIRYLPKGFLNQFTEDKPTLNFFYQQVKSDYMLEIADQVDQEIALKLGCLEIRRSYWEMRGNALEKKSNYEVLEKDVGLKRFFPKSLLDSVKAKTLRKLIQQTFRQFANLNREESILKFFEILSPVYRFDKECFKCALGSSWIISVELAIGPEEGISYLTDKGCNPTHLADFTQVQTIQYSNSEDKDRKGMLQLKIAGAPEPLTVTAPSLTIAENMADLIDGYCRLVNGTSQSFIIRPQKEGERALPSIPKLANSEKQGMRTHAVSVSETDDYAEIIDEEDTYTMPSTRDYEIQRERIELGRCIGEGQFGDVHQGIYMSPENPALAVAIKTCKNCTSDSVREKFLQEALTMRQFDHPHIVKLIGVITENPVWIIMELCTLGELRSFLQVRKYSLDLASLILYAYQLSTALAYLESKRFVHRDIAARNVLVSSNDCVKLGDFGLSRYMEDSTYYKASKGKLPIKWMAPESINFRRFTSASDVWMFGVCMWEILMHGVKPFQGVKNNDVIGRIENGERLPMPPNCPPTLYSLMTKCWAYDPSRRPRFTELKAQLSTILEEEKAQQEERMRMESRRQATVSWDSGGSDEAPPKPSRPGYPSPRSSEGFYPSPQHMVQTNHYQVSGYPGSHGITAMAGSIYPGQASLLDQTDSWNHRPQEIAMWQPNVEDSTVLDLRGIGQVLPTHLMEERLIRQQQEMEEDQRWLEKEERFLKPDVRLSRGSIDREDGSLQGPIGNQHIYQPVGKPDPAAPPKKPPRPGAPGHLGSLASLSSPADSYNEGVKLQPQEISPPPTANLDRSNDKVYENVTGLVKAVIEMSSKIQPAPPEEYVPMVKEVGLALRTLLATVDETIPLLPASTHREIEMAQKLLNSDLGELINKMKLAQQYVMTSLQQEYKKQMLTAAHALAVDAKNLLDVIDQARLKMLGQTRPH
Chain of Torsin-1A (Homo sapiens) (O14656 whole entry, looked up): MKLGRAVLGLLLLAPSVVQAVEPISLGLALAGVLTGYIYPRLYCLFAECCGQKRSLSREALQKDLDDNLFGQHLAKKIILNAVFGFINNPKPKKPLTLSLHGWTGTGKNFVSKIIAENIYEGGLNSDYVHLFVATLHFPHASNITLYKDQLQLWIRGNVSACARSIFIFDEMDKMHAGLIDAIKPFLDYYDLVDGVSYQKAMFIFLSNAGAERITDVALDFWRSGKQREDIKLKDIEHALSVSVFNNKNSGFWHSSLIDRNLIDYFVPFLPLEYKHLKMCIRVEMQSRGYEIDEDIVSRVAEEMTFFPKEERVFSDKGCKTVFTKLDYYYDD
Chain of Luciferin 4-monooxygenase (Photinus pyralis) (P08659 whole entry, looked up): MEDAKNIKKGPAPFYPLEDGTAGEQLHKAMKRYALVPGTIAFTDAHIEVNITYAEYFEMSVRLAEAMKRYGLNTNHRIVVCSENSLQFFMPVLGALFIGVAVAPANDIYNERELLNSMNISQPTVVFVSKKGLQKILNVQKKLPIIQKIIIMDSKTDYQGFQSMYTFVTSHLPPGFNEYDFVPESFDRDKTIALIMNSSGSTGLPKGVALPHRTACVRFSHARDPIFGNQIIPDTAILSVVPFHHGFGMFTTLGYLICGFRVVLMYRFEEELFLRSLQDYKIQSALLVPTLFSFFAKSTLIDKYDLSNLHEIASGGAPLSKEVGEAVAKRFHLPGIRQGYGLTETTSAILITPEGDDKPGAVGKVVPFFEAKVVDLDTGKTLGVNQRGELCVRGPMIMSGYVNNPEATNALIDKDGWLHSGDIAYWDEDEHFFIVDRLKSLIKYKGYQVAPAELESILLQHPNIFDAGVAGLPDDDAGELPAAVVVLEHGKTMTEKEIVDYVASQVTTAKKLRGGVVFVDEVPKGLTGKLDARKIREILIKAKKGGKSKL

SMILES | composite z-score [1] | composite z-score [2] | composite z-score [3] | composite z-score [4] | composite z-score [5] | composite z-score [6] | z-score [7] | composite z-score (Lefty1) | composite z-score [8] | z-score [9] | composite z-score [10] | z-score [11] | z-score [12] | z-score [13] | z-score [14] | composite z-score [15] | composite z-score [16] | composite z-score (Torsin-1A (Homo sapiens) [17]) | composite z-score (Torsin-1A (Homo sapiens) [18]) | composite z-score [19]
COCCCNC(=O)[C@@H]1c2ccccc2C(=O)N(c2ccc(C)cn2)[C@H]1c1ccc(CO)cc1 | -0.346 | -1.11 | -1.24 | -1.04 | -1.25 | -2.41 | -0.758 | -1.03 | 0.0195 | 0.195 (inactive) | -1.53 | -0.17 (inactive) | -0.894 (inactive) | -0.374 (inactive) | -0.563 (inactive) | -1.6 | -0.159 | -2.83 | -2.65 | -1.2
COC(=O)[C@@]1(Cc2ccc(OC)cc2)[C@H]2c3cc(C(=O)N4CCCC4)n(Cc4ccc(C)o4)c3C[C@H]2CN1C(=O)c1ccccc1 | 0.849 | 1.2 | -0.0727 | -0.369 | 1.09 | -0.648 | -3.11 | -0.211 | 0.26 | -22.4 (active) | 0.989 | -5.19 (inactive) | -0.101 (inactive) | -0.758 (inactive) | -2.15 (inactive) | 0.458 | 0.505 | -1.39 | 0.285 | -0.754
COc1ccc(C(=O)Nc2ccc3c(c2)[C@]2(O[C@@H](CCO)[C@H]([Si](C)(C)c4ccc(OC)cc4)[C@H]2C)C(=O)N3Cc2ccccc2)cc1 | -0.155 | 0.809 | 0.411 | 0.491 | 1.39 | 0.827 | 0.168 | 1.26 | 0.161 | -0.777 (inactive) | 0.476 | -8.09 (active) | -1.18 (inactive) | 1.82 (inactive) | -0.606 (inactive) | 0.328 | -0.0209 | 0.816 | 0.671 | 1.83
COCCCNC(=O)[C@]1(Cc2ccccc2CN=[N+]=[N-])N=C(c2ccc(OCCCO)cc2)O[C@@H]1c1ccccc1CN=[N+]=[N-] | 2.28 | 1.2 | 0.11 | 0.954 | 0.701 | 0.244 | 1.28 | -0.449 | 1.02 | -0.107 (inactive) | 0.471 | -4.04 (inactive) | 1.06 (inactive) | 0.969 (inactive) | -1.02 (inactive) | 1.23 | 0.648 | 0.883 | 0.721 | -0.256
Cc1ccc(S[C@]2(C(=O)NCCN3CCOCC3)CC(=O)N(C3Cc4ccccc4C3)[C@@H]2c2ccc(CO)cc2)cc1 | 1.22 | 0.0419 | 0.82 | -0.778 | -0.135 | -0.592 | 0.161 | -1.47 | -0.278 | 0.54 (inactive) | -0.2 | -0.73 (inactive) | -0.396 (inactive) | -0.152 (inactive) | 1.3 (inactive) | -0.994 | -0.125 | 0.0023 | 0.206 | -0.393
COc1ccc([Si](C)(C)[C@@H]2[C@@H](CCO)O[C@]3(C(=O)N(Cc4cccc(N5C(=O)COc6ccccc65)c4)c4ccccc43)[C@H]2C)cc1 | 0.279 | 0.733 | 0.0257 | 0.415 | -0.0428 | 0.327 | -1.04 | 0.0695 | 0.764 | -0.123 (inactive) | -0.0772 | -7.12 (inactive) | -0.17 (inactive) | 6.98 (inactive) | 0.586 (inactive) | 0.428 | 0.0633 | -0.277 | -0.491 | 0.45
CCOc1cc(C(O)C2C=CC3C(=O)NC(=O)C3N2Nc2ccccn2)ccc1O (stereo not given) | 0.227 | 0.255 | -0.0976 | -0.32 | 0.262 | 0.835 | 0.208 | -0.0684 | -0.298 | 0.25 (inactive) | 0.342 | 0.961 (inactive) | 0.543 (inactive) | -0.333 (inactive) | 0.153 (inactive) | 0.171 | -0.158 | -0.0106 | 0.12 | -0.476
CC(C)CN1C(=O)[C@@]2(Cc3ccccc31)c1ccccc1C(=O)N(Cc1ccccc1)[C@H]2c1ccc(CO)cc1 | -0.966 | -1.28 | -0.457 | -0.492 | -1.72 | -0.776 | -0.204 | -0.78 | 0.145 | -0.336 (inactive) | -0.631 | 0.174 (inactive) | -0.221 (inactive) | -0.295 (inactive) | 0.378 (inactive) | -0.64 | -0.102 | -0.971 | -0.359 | -1.05
COC(=O)[C@@]1(Cc2ccc(F)cc2)[C@H]2c3cc(C(=O)N(C)C)n(CCSCCO)c3C[C@H]2CN1C(=O)c1ccccc1 | 2.06 | 0.674 | 0.879 | 0.241 | 0.297 | -0.254 | 0.554 | -0.601 | 0.45 | 0.0635 (inactive) | -0.0292 | -0.259 (inactive) | -0.482 (inactive) | -0.565 (inactive) | 0.222 (inactive) | 0.352 | -0.0001 | 0.0627 | 0.387 | -0.509
